Data as given in PubChem BioAssay (EPA / NIEHS).
Results filed as inconclusive are left out. Some structures have more than one record in an assay (separate samples or runs), and their calls can disagree. Activity calls are given as the source filed them. The calls were made as follows: active = hit-call score of the fitted dose curve at least 0.9, where 1 is the maximum; inconclusive = response in the unintended direction; inactive = score below 0.9.

What follows are compounds tested against Cellular tumor antigen p53 (Homo sapiens) (UniProt P04637) (assay: TOX21_p53_BLA_p4_ratio: Tox21 HCT-116 p53 Agonism Beta-lactamase Assay, Ratio, Phase 4 (AID 2283601)).
Sequence of Cellular tumor antigen p53 (Homo sapiens) (P04637 whole entry, looked up, the tested form may be a part): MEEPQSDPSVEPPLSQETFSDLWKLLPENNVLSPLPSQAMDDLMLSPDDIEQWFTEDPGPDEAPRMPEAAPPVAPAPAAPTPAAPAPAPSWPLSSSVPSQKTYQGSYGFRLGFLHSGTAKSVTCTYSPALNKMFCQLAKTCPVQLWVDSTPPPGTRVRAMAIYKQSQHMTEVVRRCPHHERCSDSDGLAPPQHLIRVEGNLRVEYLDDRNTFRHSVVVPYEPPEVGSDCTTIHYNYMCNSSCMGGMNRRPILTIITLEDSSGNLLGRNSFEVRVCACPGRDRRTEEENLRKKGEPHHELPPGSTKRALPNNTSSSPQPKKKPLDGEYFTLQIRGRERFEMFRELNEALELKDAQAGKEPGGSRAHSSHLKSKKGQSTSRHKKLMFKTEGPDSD
Description: TOX21_p53_BLA_p4 is a cell-based, single-readout assay that uses HCT116, a human intestinal cell line, […] in a 1536-well plate.TOX21_p53_BLA_p4_ratio is an assay readout measuring reporter gene via receptor activity and designed using inducible reporter (beta lactamase induction) detected with GAL4 b-lactamase reporter gene. The signal is derived from the ratio of cleaved (ch2) to uncleaved (ch1)reporter gene substrate used as the measure of target activity.Data from the assay component TOX21_p53_BLA_p4_ratio was analyzed into 1 assay endpoint. This assay endpoint, TOX21_p53_BLA_p4_ratio, was analyzed in the positive analysis fitting direction relative to DMSO as the negative control and baseline of activity. Using a type of inducible reporter, gain-of-signal activity can be used to understand changes in the reporter gene as they relate to the gene TP53. Furthermore, this assay endpoint can be referred to as a primary readout, because this assay has produced multiple assay endpoints where this ratio serves a reporter gene function to understand target activity. To generalize the intended target to other relatable targets, this assay endpoint is annotated to the DNA binding intended target family, where the subfamily is tumor suppressor.
Thawing Method: Place 14 mL of pre-warmed thaw medium into a 15 mL of conical tub. Remove the vial of cells to be thawed from liquid nitrogen and thaw rapidly by placing at 37C in a water bath with gentle agitation for 1-2 minutes. Decontaminate the vial by wiping with 70% ethanol before opening in a biological safety cabinet. Transfer the vial contents drop-wise into 14 mL of thaw medium in a sterile 15-mL conical tub. Centrifuge cells at 900 rpm for 4 minutes and resuspend in thaw medium. Transfer contents to the T75 tissue culture flask containing Thaw Medium and place flask in a humidified 37C/5% CO2 incubator. Switch to growth medium at first passage.Propagation Method: Aspirate medium, rinse once in DPBS, add 0.25% Trypsin/EDTA and swirl to coat the cell evenly. Add an equal volume of Growth Medium to inactivate Trypsin after 2-3 minutes incubation at 37C. Centrifuge cells at 900 rpm for 4 minutes and resuspend in growth medium. Cell should be passage or fed at least twice a week.Assay Protocol: Harvest cells from culture in growth medium and resuspend in assay medium. 2.2 Dispense 4000 cells/5 uL/well into 1536-well black/clear bottom plates using a Multidrop dispenser. After the cells were incubated at 37C for 5 hours, 23 nL of compounds dissolved in DMSO were transferred to the assay plate by a PinTool resulting in a 217-fold dilution. Incubate the plates for 16 hours at 37C, 5% CO2. Add 1 uL of 6X LiveBLAzer FRET B/G (CCF4-AM) Substrate Mixture to each well using a BioRAPTR dispenser and incubate the plates at room temperature for 2 hours. Measure fluorescence intensity at 460 and 530 nm emission and 405 nm excitation by an Envision detector. Data is expressed as the ratio of 460nm/530nm emissions. Add 4 uL of Cell-titer Glo to each well using BioRAPTR and incubate the plates at room temperature for 2 hours. Measure fluorescence intensity by a VewLux plate reader.
For `CCOC(=O)c1c[nH]c2cc(OCC(C)C)c(OCC(C)C)cc2c1=O`, the outcome was “inactive”.
For `CCC[C@@H]1C[C@@H](C(=O)N[C@@H]([C@H]2O[C@H](SC)[C@H](OP(=O)(O)O)[C@@H](O)[C@H]2O)[C@H](C)Cl)N(C)C1`, the outcome was “inactive”.
For `COc1ccc2cc([C@H](C)C(=O)O)ccc2c1`, the outcome was “inactive”.
For `Cc1cccc(C)c1NC(=O)C(C)N` (stereo not given), the outcome was “inactive”.
In the case of `CS(=O)(=O)OCCCNCCCOS(C)(=O)=O`, the outcome was “inactive”.
`O=C(Nc1ccc(Cl)c(Cl)c1)C1CC1` was tested, and the outcome was “inactive”.
`COc1ccc(OC)c(C(O)CNC(=O)CN)c1` (stereo not given) was tested, and the outcome was “inactive”.
For `C[N+](C)(C)CC(O)CC(=O)[O-]` (stereo not given), the outcome was “inactive”.
With `O=S(=O)(O)CCO` the outcome was “inactive”.
With `O=c1[nH]c(=O)n([C@H]2C[C@H](O)[C@@H](CO)O2)cc1Br` the outcome was “inactive”.
In the case of `Cc1c(C)c2c(c(C)c1OC(=O)CCC(=O)OCCO)CCC(C)(CCCC(C)CCCC(C)CCCC(C)C)O2` (stereo not given), the AC50 was 37.8 µM (active).
`C=C1CC[C@H](O)C/C1=C/C=C1\CCC[C@]2(C)[C@@H]([C@H](C)CCCC(C)C)CC[C@@H]12` was tested, and the AC50 was 76.7 µM (active) and the outcome was “inactive”.
For `Cc1nc(Nc2ncc(C(=O)Nc3c(C)cccc3Cl)s2)cc(N2CCN(CCO)CC2)n1`, the AC50 was 22.8 µM (active).
With `CC[C@H]1OC(=O)[C@H](C)[C@@H](O[C@H]2C[C@@](C)(OC)[C@@H](O)[C@H](C)O2)[C@H](C)[C@@H](O[C@@H]2O[C@H](C)C[C@H](N(C)C)[C@H]2O)[C@](C)(OC)C[C@@H](C)C(=O)[C@H](C)[C@@H](O)[C@]1(C)O` the outcome was “inactive”.
`N#Cc1c(N(CC(=O)O)CC(=O)O)sc(C(=O)O)c1CC(=O)O` was tested, and the outcome was “inactive”.
For `CCCC(C(=O)OCCN(CC)CC)(c1ccccc1)c1ccccc1`, the outcome was “inactive”.
With `CCCCCCCCCCCCCCCC[N+](C)(C)CCN(Cc1ccc(OC)cc1)c1ncccn1` the outcome was “inactive”.
With `O=C(O)c1c(Cl)cccc1Cl` the outcome was “inactive”.
For `O=Cc1ccc(Cl)cc1`, the outcome was “inactive”.
With `CN1C(=O)CC(c2ccccc2)C1=O` (stereo not given) the outcome was “inactive”.
For `CC(C)(O)C(=O)O`, the outcome was “inactive”.
For `O=C(NC(Cc1cc(=O)[nH]c2ccccc12)C(=O)O)c1ccc(Cl)cc1` (stereo not given), the outcome was “inactive”.
With `C[C@]12O[C@H](C[C@]1(O)CO)n1c3ccccc3c3c4c(c5c6ccccc6n2c5c31)CNC4=O` the AC50 was 0.0528 µM (active).
For `CCCCCCCCOCCC#N`, the outcome was “inactive”.
In the case of `NCCN1CCOCC1`, the outcome was “inactive”.
In the case of `C/C=C1\NC(=O)[C@H]2CSSCC/C=C/[C@H](CC(=O)N[C@H](C(C)C)C(=O)N2)OC(=O)C(C(C)C)NC1=O` (stereo not given in full), the AC50 was 7.21 µM (active).
`CC(C)(C)OCC1CO1` (stereo not given) was tested, and the outcome was “inactive”.
For `Cc1cccn2c(=O)c(-c3nnn[nH]3)cnc12`, the outcome was “inactive”.
With `CC(C)[C@@H](N)C(=O)O` the outcome was “inactive”.
For `C/C=C(\C)C=O`, the outcome was “inactive”.
With `C=C(CC)C(=O)c1ccc(OCC(=O)O)c(Cl)c1Cl` the AC50 was 25.2 µM (active) and the outcome was “inactive”.
With `COC(=O)C1=C(C)NC(C)=C(C(=O)OC(C)(C)CN(C)CCC(c2ccccc2)c2ccccc2)C1c1cccc([N+](=O)[O-])c1` (stereo not given) the outcome was “inactive”.
In the case of `CCCCCCCCCCCCCCCCCCOCC(O)CO` (stereo not given), the outcome was “inactive”.
In the case of `C1OCOCO1`, the outcome was “inactive”.
`O=C1c2ccccc2C(=O)C1c1ccc(Br)cc1` was tested, and the outcome was “inactive”.
For `CC(CCC(=O)O)C(=O)O` (stereo not given), the outcome was “inactive”.
With `CCCN(CCc1cccs1)[C@H]1CCc2c(O)cccc2C1` the outcome was “inactive”.
In the case of `CC(=O)O[Si](C)(OC(C)=O)OC(C)=O`, the outcome was “inactive”.
